For assay [1], the target named is Nuclear receptor coactivator 3 (Homo sapiens) (UniProt Q9Y6Q9). The assay can be described thus: NCOA3 GAL4-fusion reporter inhibition – cell-based, luminescence, quadruplicate, confirmation (AID 588792;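 active = mean inhibition over 43.08%, the solvent-only control mean plus 3 SD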;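 also: 0% = DMSO treated cells and 100% = gossypol at 36 µM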). The following applies: HEK293 GAL4-SRC3 luciferase reporter, at 3.6 µM, hits give high values. Background: A reporter such as luciferase makes a cellular process visible.

Assay [2] relates to transactivating tegument protein VP16 (Human herpesvirus 1), Gal4-VP16 luciferase reporter. The assay can be described thus: repression of VP16-driven luciferase reporter – cell-based, luminescence, high throughput, counter-screen for SRC3 inhibitor project (AID 588794). The following applies: mammalian cells, at 3.6 µM, hits give high values.
In assay [3] the target is Nuclear receptor coactivator 1 (Homo sapiens) (UniProt Q15788). As to the kind of experiment: NCOA1 GAL4-fusion reporter inhibition – cell-based, luminescence, quadruplicate, confirmation (AID 588820;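 active = mean inhibition above 46.68%, the untreated control wells mean plus 3 SD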;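 also: 0% = DMSO wells and 100% = gossypol 36 µM treated wells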). Particulars: HEK293 GAL4-SRC1 luciferase reporter, at 3.6 µM, hits give high values.
Assay [4] can be described thus: repression of VP16-driven luciferase reporter – cell-based, luminescence, high throughput, counter-screen for SRC1 inhibitor project (AID 588824; in the data active = inhibition above about 25%). The following applies: cell-based VP16 transactivation luciferase luminescence; at 3.6 µM; hits give high values.
The test system of assay [5] is transactivating tegument protein VP16 (Human herpesvirus 1). The assay can be described thus: compounds suppressing VP16-driven luciferase signal – cell-based, luminescence, single concentration, counter-screen for SRC2 inhibitor project (AID 652007; in the data active = inhibition above about 36%). The following applies: cell-based VP16 transactivation luciferase reporter, at 8.9 µM, hits give high values. (Counterscreens check selectivity or assay interference.)

Assay [6] concerns the target Nuclear receptor coactivator 2 (Homo sapiens) (UniProt Q15596). The assay can be described thus: inhibition of GAL4-SRC2 driven luciferase expression – cell-based, luminescence, HEK293, triplicate, confirmation (AID 652008;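 active = mean inhibition above 46.5%, the solvent-only control mean plus 3 SD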;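 also: 0% = DMSO-treated cells and 100% = Gossypol at 36 µM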). The following applies: HEK293 GAL4-SRC2 luciferase reporter, at 8.9 µM, hits give high values.
The nature of assay [7]: VP16-driven transactivation reporter suppression – cell-based, luminescence, HEK293, counter-screen for COUP-TFII antagonist project (AID 687007; in the data active = inhibition above about 13%). The following applies: HEK293 Gal4-VP16 luciferase reporter, at 8.5 µM, hits give high values.
Assay [8] concerns the target COUP transcription factor 2 (Homo sapiens) (UniProt P24468). As to the kind of experiment: retest of COUP-TFII reporter suppressors – cell-based, luciferase reporter, HEK293, triplicate, confirmation (AID 687008;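 active = mean inhibition over three repeats above a set limit taken from the earlier primary screen, cut at about 38% in these data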;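 also: 100% = cells given the luciferase reporter alone without the COUP-TF2 vector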). The following applies: HEK293 NGFI-A luciferase reporter, luminescence; at 8.5 µM; hits give high values.

The values that follow come from PubChem BioAssay.

Molecules are shown by their SMILES. Values without a mark were called inactive. This is one part of the list. Calls of active or inactive are those of the source. Rule as the data show it, unless noted: active = inhibition above about 30%; inactive = the rest.

Chain of Nuclear receptor coactivator 2 (Homo sapiens) (Q15596 whole entry, looked up, the tested form may be a part): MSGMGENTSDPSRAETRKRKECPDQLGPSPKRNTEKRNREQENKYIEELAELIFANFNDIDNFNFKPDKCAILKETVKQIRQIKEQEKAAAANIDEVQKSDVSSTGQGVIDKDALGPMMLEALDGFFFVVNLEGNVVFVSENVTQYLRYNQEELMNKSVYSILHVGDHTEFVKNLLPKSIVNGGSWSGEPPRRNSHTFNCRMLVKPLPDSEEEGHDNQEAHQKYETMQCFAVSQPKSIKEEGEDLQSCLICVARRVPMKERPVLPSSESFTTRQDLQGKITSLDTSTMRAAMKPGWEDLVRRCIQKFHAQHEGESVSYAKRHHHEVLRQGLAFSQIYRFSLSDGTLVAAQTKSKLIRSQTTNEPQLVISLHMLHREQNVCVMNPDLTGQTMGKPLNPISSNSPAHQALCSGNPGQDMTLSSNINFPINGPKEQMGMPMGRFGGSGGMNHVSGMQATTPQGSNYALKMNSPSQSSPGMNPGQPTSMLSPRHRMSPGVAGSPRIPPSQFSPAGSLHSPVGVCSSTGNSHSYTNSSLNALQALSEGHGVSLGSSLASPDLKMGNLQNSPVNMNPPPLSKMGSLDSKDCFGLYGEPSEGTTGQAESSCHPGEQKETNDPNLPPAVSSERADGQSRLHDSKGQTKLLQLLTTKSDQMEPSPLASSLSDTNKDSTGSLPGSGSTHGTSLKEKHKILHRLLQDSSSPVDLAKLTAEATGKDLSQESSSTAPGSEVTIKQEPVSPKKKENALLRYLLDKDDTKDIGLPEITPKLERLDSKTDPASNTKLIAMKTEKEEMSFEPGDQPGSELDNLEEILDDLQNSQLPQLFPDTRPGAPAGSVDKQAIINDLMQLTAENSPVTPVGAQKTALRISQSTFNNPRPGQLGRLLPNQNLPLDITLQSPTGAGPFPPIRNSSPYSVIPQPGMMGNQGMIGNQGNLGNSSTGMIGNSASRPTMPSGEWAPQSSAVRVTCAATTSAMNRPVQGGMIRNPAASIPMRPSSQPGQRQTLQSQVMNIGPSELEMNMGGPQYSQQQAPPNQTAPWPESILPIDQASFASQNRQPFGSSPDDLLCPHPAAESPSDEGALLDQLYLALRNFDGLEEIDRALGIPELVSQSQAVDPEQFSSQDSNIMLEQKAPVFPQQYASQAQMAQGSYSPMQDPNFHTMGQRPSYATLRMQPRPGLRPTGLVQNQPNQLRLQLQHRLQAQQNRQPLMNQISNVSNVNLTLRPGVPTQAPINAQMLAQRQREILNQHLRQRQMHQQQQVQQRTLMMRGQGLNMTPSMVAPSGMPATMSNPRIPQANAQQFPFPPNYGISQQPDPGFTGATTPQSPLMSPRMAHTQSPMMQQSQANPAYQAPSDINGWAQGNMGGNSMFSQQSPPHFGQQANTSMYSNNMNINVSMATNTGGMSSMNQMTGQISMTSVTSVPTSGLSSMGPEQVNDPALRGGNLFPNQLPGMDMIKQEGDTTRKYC
Chain of Nuclear receptor coactivator 1 (Homo sapiens) (Q15788 whole entry, looked up, the tested form may be a part): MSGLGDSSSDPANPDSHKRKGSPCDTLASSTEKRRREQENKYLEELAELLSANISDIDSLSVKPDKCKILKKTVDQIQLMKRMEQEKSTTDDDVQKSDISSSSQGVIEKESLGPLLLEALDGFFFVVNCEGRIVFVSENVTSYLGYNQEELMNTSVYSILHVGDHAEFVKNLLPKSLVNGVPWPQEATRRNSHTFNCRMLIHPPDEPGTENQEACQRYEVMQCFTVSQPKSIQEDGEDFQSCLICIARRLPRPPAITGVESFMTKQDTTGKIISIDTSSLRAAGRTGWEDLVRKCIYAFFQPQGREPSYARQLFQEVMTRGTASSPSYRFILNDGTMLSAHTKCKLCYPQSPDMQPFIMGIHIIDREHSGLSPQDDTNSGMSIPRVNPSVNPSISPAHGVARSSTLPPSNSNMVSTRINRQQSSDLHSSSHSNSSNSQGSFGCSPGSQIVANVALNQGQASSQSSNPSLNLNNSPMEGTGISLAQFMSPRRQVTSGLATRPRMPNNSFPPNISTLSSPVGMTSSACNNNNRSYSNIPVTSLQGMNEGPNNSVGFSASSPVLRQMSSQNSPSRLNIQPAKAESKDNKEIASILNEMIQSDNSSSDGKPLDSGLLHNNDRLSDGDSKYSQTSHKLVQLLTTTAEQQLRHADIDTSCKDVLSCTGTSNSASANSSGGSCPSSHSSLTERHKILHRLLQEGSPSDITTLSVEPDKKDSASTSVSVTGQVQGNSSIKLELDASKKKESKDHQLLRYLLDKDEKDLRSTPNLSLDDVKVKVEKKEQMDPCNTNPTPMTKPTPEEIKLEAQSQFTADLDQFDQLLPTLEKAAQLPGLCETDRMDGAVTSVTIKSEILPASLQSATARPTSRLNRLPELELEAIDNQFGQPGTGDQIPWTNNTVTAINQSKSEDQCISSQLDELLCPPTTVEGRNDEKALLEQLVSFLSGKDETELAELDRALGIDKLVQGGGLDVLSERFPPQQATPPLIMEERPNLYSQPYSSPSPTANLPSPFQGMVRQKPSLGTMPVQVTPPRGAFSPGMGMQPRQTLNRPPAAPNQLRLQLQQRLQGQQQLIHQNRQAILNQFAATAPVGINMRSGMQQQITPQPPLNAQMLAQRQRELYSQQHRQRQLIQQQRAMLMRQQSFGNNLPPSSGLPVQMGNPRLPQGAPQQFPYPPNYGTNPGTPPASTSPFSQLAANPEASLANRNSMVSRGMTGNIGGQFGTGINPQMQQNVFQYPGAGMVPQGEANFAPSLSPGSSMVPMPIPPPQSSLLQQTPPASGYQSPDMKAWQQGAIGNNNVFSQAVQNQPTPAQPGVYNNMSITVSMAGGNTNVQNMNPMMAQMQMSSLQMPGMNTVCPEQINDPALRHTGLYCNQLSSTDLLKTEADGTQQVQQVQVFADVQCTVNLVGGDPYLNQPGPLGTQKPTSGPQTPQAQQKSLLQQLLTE
Chain of Nuclear receptor coactivator 3 (Homo sapiens) (Q9Y6Q9 whole entry, looked up, the tested form may be a part): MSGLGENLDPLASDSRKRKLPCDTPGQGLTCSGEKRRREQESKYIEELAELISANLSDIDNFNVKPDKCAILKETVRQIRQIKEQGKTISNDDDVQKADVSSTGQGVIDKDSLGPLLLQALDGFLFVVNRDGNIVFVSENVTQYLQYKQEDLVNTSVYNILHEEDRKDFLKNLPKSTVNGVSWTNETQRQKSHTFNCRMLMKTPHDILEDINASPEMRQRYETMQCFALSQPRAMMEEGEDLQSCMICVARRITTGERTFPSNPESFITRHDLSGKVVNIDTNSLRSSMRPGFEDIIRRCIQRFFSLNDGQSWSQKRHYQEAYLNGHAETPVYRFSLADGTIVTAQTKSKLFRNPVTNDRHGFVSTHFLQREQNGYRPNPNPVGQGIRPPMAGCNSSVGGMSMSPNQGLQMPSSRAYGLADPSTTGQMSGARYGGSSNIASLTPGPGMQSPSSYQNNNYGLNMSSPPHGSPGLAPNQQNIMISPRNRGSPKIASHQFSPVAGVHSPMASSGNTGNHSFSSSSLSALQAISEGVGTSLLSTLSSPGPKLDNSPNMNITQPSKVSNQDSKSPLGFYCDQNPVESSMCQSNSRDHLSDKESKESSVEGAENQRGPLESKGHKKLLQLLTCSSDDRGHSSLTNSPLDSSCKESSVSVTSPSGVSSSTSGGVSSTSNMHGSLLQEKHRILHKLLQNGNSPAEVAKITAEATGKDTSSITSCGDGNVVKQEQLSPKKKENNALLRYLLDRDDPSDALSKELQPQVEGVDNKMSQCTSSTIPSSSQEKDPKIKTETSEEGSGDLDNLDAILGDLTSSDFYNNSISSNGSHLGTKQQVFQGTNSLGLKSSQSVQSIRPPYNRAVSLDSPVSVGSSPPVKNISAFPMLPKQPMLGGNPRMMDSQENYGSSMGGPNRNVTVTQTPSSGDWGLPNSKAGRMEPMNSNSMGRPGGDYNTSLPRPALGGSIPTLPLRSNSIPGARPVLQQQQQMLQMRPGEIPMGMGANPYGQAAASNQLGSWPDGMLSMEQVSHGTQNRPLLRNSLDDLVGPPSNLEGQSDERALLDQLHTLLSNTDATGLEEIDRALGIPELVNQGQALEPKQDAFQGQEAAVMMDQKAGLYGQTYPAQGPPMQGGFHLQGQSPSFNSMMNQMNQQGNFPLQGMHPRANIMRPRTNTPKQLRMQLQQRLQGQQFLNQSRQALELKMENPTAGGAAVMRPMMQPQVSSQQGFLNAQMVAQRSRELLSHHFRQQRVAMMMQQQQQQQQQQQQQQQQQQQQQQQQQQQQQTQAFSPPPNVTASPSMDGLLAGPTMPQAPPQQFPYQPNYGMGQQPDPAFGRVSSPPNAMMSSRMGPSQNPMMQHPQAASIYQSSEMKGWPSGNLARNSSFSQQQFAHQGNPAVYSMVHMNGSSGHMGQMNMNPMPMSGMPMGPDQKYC
Chain of COUP transcription factor 2 (Homo sapiens) (P24468 whole entry, looked up): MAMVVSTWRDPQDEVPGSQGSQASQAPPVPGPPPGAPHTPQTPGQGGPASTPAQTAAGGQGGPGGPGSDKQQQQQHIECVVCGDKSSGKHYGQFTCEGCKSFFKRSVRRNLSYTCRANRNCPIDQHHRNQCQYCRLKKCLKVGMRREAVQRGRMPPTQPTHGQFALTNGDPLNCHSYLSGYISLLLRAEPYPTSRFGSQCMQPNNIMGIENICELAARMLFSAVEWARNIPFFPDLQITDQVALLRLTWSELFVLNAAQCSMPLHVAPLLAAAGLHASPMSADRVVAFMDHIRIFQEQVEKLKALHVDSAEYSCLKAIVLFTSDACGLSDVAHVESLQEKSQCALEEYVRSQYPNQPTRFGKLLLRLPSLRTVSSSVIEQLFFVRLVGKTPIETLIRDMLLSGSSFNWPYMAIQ

Usually inhibition stands for the relative decrease from the control value, in per cent. Turning to `O=C(CN1C(=O)c2ccccc2S1(=O)=O)N1CCc2ccccc21`, the inhibition in assay [1] is 60.5% (active); in assay [2] it was 60.9% (active); in assay [3], 40.8%; in assay [4], 65.1% (active); in assay [5] it was 65.5% (active); in assay [6], 85.9% (active). Moreover, the inhibition in assay [7] is 65.9% (active); in assay [8], 74.9% (active).
Turning to `O=c1c2ccccc2cnn1-c1nc2ccccc2[nH]1`, the inhibition in assay [1] was 57.4% (active); in assay [2] it was 50.6% (active); in assay [3] it was 22.3%; in assay [4], 41.9% (active); in assay [5], 76.6% (active); in assay [6] it was 84.9% (active).
For the molecule `Brc1cccc(CSc2nnc(-c3ccncc3)o2)c1`, the inhibition in assay [1] is 45.8% (active); in assay [2], 35.2% (active); in assay [3], 44.4%; in assay [4], 26.9% (active); in assay [5], 0.08%; in assay [6] it was 27.6%.
`COc1ccc2[nH]c3c(c2c1)CC(C)NC3=O` (centres undefined): the inhibition in assay [1] was 73% (active); in assay [2] it was 49.7% (active); in assay [3], 67.3% (active); in assay [4], 52.2% (active); in assay [5], 14.3%; in assay [6], 41.6%.
`CC(C)(C)c1ccc(Oc2ccc(NC(=O)c3ccccc3C(=O)O)cn2)cc1`: the inhibition in assay [1] is 4.23%; in assay [2] it was 10.3%; in assay [3], 2.66%; in assay [4], 7.37%; in assay [5], 39.5% (active); in assay [6], 62.4% (active).
Consider `Cc1ccccc1C(=O)N1CCN(c2ccc(NC(=O)c3ccc4c(c3)OCCO4)cc2)CC1`, for which the inhibition in assay [1] is 25.7%; in assay [2], 43% (active); in assay [3], 32.2%; in assay [4], 41.5% (active); in assay [5] it was 34.3%; in assay [6], 45.5%.
`CCCC(=O)NC(c1ccc(Cl)cc1Cl)c1ccc2cccnc2c1O` (centres undefined): the inhibition was 34.5% in assay [1]; 28.6% in assay [2]; 45.7% in assay [3]; 48% (active) in assay [4]; 0.83% in assay [5]; 17.2% in assay [6].
On to `O=C(Nc1ccc(C(=O)N2CCOCC2)cc1)Nc1cccc(C(F)(F)F)c1`, for which the inhibition in assay [1] was 66.9% (active); in assay [2], 43.2% (active); in assay [3] it was 64.3% (active); in assay [4] it was 38.8% (active); in assay [5], -0.39%; in assay [6], 36.4%.
As for `CCc1ccc(-c2nc(CSCC(=O)NCc3ccco3)c(C)o2)cc1`, the inhibition in assay [1] is 33.8%; in assay [2] it was 27.9%; in assay [3] it was 33.9%; in assay [4] it was 24.5%; in assay [5], 41.4% (active); in assay [6], 70.5% (active).
`O=C(N/N=C/c1cc(Br)ccc1O)C(c1ccncc1)N1CCOCC1` (centres undefined): the inhibition in assay [1] was 19.3%; in assay [2], 20.1%; in assay [3], 19.4%; in assay [4], 10.6%; in assay [5] it was 11.5%; in assay [6], 10.1%.
Turning to `Cc1nc2c(-c3ccc(Cl)cc3)cnn2c(N)c1-c1ccc(F)cc1`, the inhibition in assay [1] is 38%; in assay [2] it was 24.5%; in assay [3], -12%; in assay [4], -6.2%; in assay [5], 2.27%; in assay [6], 53.7% (active).
For `COc1ccc(-c2cn[nH]c2-c2ccc(OC)cc2O)cc1`, the inhibition was 54.6% (active) in assay [1]; 26.5% in assay [2]; 46.3% in assay [3]; 29.9% (active) in assay [4]; 2.11% in assay [5]; 25.8% in assay [6].
As for `NC(=O)c1sc2nc3c(c(-c4ccccc4)c2c1N)CCC3`, the inhibition in assay [1] is 77.1% (active); in assay [2], 54.8% (active); in assay [3], 72.8% (active); in assay [4] it was 49.3% (active); in assay [5], 12.9%; in assay [6], 51% (active). In addition, the results for the inhibition in assay [7] and in assay [8] were 18.6% (active) and 31.9%, respectively.
`CCc1cc(-c2[nH]ncc2-c2ccc3c(c2)OCO3)c(O)cc1O`: the inhibition in assay [1] is 59.9% (active); in assay [2], 34.5% (active); in assay [3], 27.7%; in assay [4] it was 39.8% (active); in assay [5], 30.3%; in assay [6], 18.2%.
As to `Cc1cc(C(=O)COc2cccnc2[N+](=O)[O-])c(C)n1-c1ccccc1`, the inhibition is -5.17% in assay [1]; -52.9% in assay [2]; -11.3% in assay [3]; -70.8% in assay [4]; -71.7% in assay [5]; 68.1% (active) in assay [6].
As to `Cc1ccc(C(=O)Nc2cnc3ccccc3c2)cc1`, the inhibition in assay [1] was 44.4% (active); in assay [2] it was 9.25%; in assay [3], -70.2%; in assay [4] it was 23.4%; in assay [5], 50.7% (active); in assay [6] it was 84.9% (active).
Consider `Oc1ccc(N=Nc2ccc3c(c2)OCCO3)c2cccnc12`, for which the inhibition in assay [1] is 19.8%; in assay [2], -38.3%; in assay [3], 4.34%; in assay [4], -39.5%; in assay [5], -16.8%; in assay [6], -7.52%.
For `Cc1cc(C(=O)COC(=O)C2CC2)c(C)n1-c1ccc(F)cc1`, the inhibition is 4.63% in assay [1]; 5.67% in assay [2]; -12.9% in assay [3]; -14.9% in assay [4]; 1.88% in assay [5]; 20.3% in assay [6]. Further, the inhibition is -16.4% in assay [7] and 30.3% in assay [8].
As for `C=CCSc1nsc(NC(=O)Nc2cccc(C(C)=O)c2)n1`, the inhibition in assay [1] is 44% (active); in assay [2] it was 31.2% (active); in assay [3] it was 46.4%; in assay [4], 27.2% (active); in assay [5], -25.7%; in assay [6], 17.3%. Besides, the inhibition was -25.6% in assay [7] and 2.43% in assay [8].
Regarding `COc1ccc(/C=C2/SC(=S)N(CCC(=O)O)C2=O)cc1`, the inhibition in assay [1] is 34.8%; in assay [2] it was 4.06%; in assay [3] it was 23%; in assay [4] it was 0.23%; in assay [5] it was -21.3%; in assay [6], 85.1% (active).
In the case of `Clc1ccc(-c2csc(=Nc3cccnc3)n2CCCn2ccnc2)cc1Cl`, the inhibition in assay [1] is 53.9% (active); in assay [2] it was 35.4% (active); in assay [3], 49.7% (active); in assay [4] it was 39% (active); in assay [5], 15.6%; in assay [6], 63.7% (active).
